Test results taken from the supplement of paper PMC10037445.
Whole data set: some 2,900 compounds, median “NF-kB SEAP reporter activity, fold change vs agonist alone” near 0.99, cut for the highest 2% near 2.6. Many of the other results were omitted from the sample, so the highest values are more common in it than they were.

Legend:
RAW-Dual [1] = assay: NF-kB SEAP reporter activity, fold change vs agonist alone; cytotoxicity flag (confluency mask): not cytotoxic; higher = enhanced NF-kB activity
In short: (§1)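 RAW-Dual macrophages (50,000 cells/well in DMEM, 384-well plates) received 50 nL of library stock by pin tool, then a PRR agonist 1 h later, and were kept at 37 °C, 5% CO2. After 20 hours, supernatant was read for IRF by QuantiLuc luminescence and for NF-κB by QuantiBlue absorbance at 620 nm. Reporter activity is fold change over agonist-alone wells. Cytotoxic wells had IncuCyte confluency below 70% of agonist controls in both mask sets.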

RAW-Dual [2] = assay: NF-kB SEAP reporter activity, fold change vs agonist alone; higher = enhanced NF-kB activity; conditions: library stock concentration (final ~1000-fold dilution): 10 mM
In short: as §1

RAW-Dual [3] = assay: NF-kB SEAP reporter activity, fold change vs agonist alone; cytotoxicity flag (confluency mask): cytotoxic (confluency <70% of control); higher = enhanced NF-kB activity
In short: as §1

[4] = agonist: ODN 1826 (TLR9) 0.5 ug/mL
[5] = agonist: Pam2CSK4 (TLR2/6) 0.1 ug/mL
[6] = agonist: Pam3CSK4 (TLR2/1) 0.1 ug/mL
[7] = cytotoxicity flag (confluency mask): not cytotoxic, agonist: Imiquimod (TLR7) […]
[8] = cytotoxicity flag (confluency mask): not cytotoxic, agonist: MPLA (TLR4) […]

Compound: O=C(/C=C/c1cccnc1)c1ccncc1 (library stock concentration (final ~1000-fold dilution): 10 mM)
- NF-kB SEAP reporter activity (RAW-Dual [1]; agonist: LPS (TLR4) 0.1 ug/mL): 1.03
- NF-kB SEAP reporter activity (RAW-Dual [1]; [4]): 0.938
- NF-kB SEAP reporter activity (RAW-Dual [1]; [5]): 1.21
- NF-kB SEAP reporter activity (RAW-Dual [1]; [6]): 1.05

Compound: O=C(/C=C/c1cccnc1)NCCCCC1CCN(C(=O)c2ccccc2)CC1
- NF-kB SEAP reporter activity (RAW-Dual [2]; [7]): 1.06
- NF-kB SEAP reporter activity (RAW-Dual [2]; [8]): 0.719

Compound: COC1(c2sc3c(N4CCOCC4)nc(-c4cnc(N)nc4)nc3c2C)COC1
- NF-kB SEAP reporter activity (RAW-Dual [2]; [7]): 0.913
- NF-kB SEAP reporter activity (RAW-Dual [2]; [8]): 1.05

Compound: Nc1ccc(F)cc1NC(=O)c1ccc(CNC(=O)/C=C/c2cccnc2)cc1
- NF-kB SEAP reporter activity (RAW-Dual [2]; [7]): 1.65
- NF-kB SEAP reporter activity (RAW-Dual [2]; [8]): 1.89

Compound: COc1ccc(C2OCC3C(c4cc(OC)c(OC)c(OC)c4)OCC23)cc1OC (stereo not given)
- NF-kB SEAP reporter activity (RAW-Dual [2]; [7]): 0.813
- NF-kB SEAP reporter activity (RAW-Dual [2]; [8]): 1.03

Compound: O=C1c2cccc3c2C(CCC3)CN1C1CN2CCC1CC2 (stereo not given)
- NF-kB SEAP reporter activity (RAW-Dual [2]; [7]): 0.886
- NF-kB SEAP reporter activity (RAW-Dual [2]; [8]): 1.17

Compound: O=C1c2cccc3c2C(CCC3)CN1C1CN2CCC1CC2 (stereo not given) (library stock concentration (final ~1000-fold dilution): 10 mM)
- NF-kB SEAP reporter activity (RAW-Dual [1]; agonist: LPS (TLR4) 0.1 ug/mL): 1.5
- NF-kB SEAP reporter activity (RAW-Dual [1]; [4]): 0.937
- NF-kB SEAP reporter activity (RAW-Dual [1]; [5]): 0.587
- NF-kB SEAP reporter activity (RAW-Dual [1]; [6]): 0.339

Compound: O=C(/C=C/c1cccnc1)c1ccncc1
- NF-kB SEAP reporter activity (RAW-Dual [2]; [7]): 0.871
- NF-kB SEAP reporter activity (RAW-Dual [2]; [8]): 0.953

Compound: COc1ccc(C2OCC3C(c4cc(OC)c(OC)c(OC)c4)OCC23)cc1OC (stereo not given) (library stock concentration (final ~1000-fold dilution): 10 mM)
- NF-kB SEAP reporter activity (RAW-Dual [1]; agonist: LPS (TLR4) 0.1 ug/mL): 1.2
- NF-kB SEAP reporter activity (RAW-Dual [1]; [4]): 1
- NF-kB SEAP reporter activity (RAW-Dual [1]; [5]): 1.01
- NF-kB SEAP reporter activity (RAW-Dual [1]; [6]): 1.71

Compound: COC1(c2sc3c(N4CCOCC4)nc(-c4cnc(N)nc4)nc3c2C)COC1 (library stock concentration (final ~1000-fold dilution): 10 mM)
- NF-kB SEAP reporter activity (RAW-Dual [1]; agonist: LPS (TLR4) 0.1 ug/mL): 1.46
- NF-kB SEAP reporter activity (RAW-Dual [1]; [4]): 0.707
- NF-kB SEAP reporter activity (RAW-Dual [1]; [5]): 0.459
- NF-kB SEAP reporter activity (RAW-Dual [1]; [6]): 0.608

Compound: Cc1c(CN2CCN(C(=O)C(C)O)CC2)sc2c(N3CCOCC3)nc(-c3cnc(N)nc3)nc12 (stereo not given) (library stock concentration (final ~1000-fold dilution): 10 mM)
- NF-kB SEAP reporter activity (RAW-Dual [1]; agonist: LPS (TLR4) 0.1 ug/mL): 1.32
- NF-kB SEAP reporter activity (RAW-Dual [1]; [4]): 0.763
- NF-kB SEAP reporter activity (RAW-Dual [1]; [5]): 0.412
- NF-kB SEAP reporter activity (RAW-Dual [1]; [6]): 0.661

Compound: COc1ccc(-c2nc(N3CCOCC3)c3sc(CN(C)c4ncc(C(=O)NO)cn4)cc3n2)cn1 (library stock concentration (final ~1000-fold dilution): 10 mM)
- NF-kB SEAP reporter activity (RAW-Dual [3]; agonist: LPS (TLR4) 0.1 ug/mL): 4.34
- NF-kB SEAP reporter activity (RAW-Dual [3]; [4]): 2.1
- NF-kB SEAP reporter activity (RAW-Dual [3]; [5]): 1.3
- NF-kB SEAP reporter activity (RAW-Dual [3]; [6]): 1.6

Compound: COc1ccc(-c2nc(N3CCOCC3)c3sc(CN(C)c4ncc(C(=O)NO)cn4)cc3n2)cn1
- NF-kB SEAP reporter activity (RAW-Dual [2]; cytotoxicity flag (confluency mask): cytotoxic (confluency <70% of control), agonist: Imiquimod (TLR7) […]): 2.88
- NF-kB SEAP reporter activity (RAW-Dual [2]; cytotoxicity flag (confluency mask): cytotoxic (confluency <70% of control), agonist: MPLA (TLR4) […]): 2.66

Compound: Cc1c(CN2CCN(C(=O)C(C)O)CC2)sc2c(N3CCOCC3)nc(-c3cnc(N)nc3)nc12 (stereo not given)
- NF-kB SEAP reporter activity (RAW-Dual [2]; [7]): 1
- NF-kB SEAP reporter activity (RAW-Dual [2]; [8]): 1.08
